The source of these data is PubChem BioAssay (NCATS).

Where “and” joins values, the source holds several entries; their conditions need not be identical. Identical values can stand only once. Records with an inconclusive call do not appear. Unmarked numbers belong to inactive results. Calls of active or inactive are those of the source. Calls follow the shape of the dose curve; as a rule, active = well fitted inhibition curve with a large enough effect; inconclusive = small, poorly fitted or top-dose-only effect; inactive = flat fitted curve, though single readings scatter.
% is scaled to controls: 0 for no effect and ±100 for the full control effect; potency is read from the fitted curve at half-maximal effect.

One assay concerns KB-3-1. Briefly: Cytotoxic Profiling of Annotated Libraries Using Quantitative High-Throughput Screening (AID 1296008). Also: nearly all actives have a fitted effect of over 60% in size. As to conditions: Five cell lines viability, CellTiter-Glo ATP luminescence, 48-72 h; max response: hits give low values. The gist of the method: (§1)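 Compounds were pin-transferred onto cells and incubated 48 or 72 hr at 37 degree Celsius, 95% humidity. CellTiter-Glo was added, plates sat 10 min at room temperature, then ATP-coupled luminescence was imaged as the viability read-out.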
(In general: Cellular ATP, detected with luciferase, serves as a proxy for viable cell number.)
Regarding `CN(C)CCCN1c2ccccc2Sc2ccc(Cl)cc21`, the max response was -6.48%.
As for `CC(CN(C)C)CN1c2ccccc2CCc2ccccc21` (stereo not given), the max response is 4.48%.
For `CC1(C)Oc2ccc(C#N)cc2[C@@H](N2CCCC2=O)[C@@H]1O`, the max response was -0.98% and -8.03%.
Regarding `CN1CCCCC1CCN1c2ccccc2Sc2ccc(S(C)=O)cc21` (stereo not given), the max response was -15.2% and 0.424%.
Regarding `CC1=C(/C=C/C(C)=C/C=C/C(C)=C/C(=O)O)C(C)(C)CCC1`, the max response is -14.5%.
Still for that read-out and setting: the result for `NC(=O)N/N=C/c1ccc([N+](=O)[O-])o1` reads -7.34% and -25.8%.
In the case of `CSc1ccc2c(c1)N(CCC1CCCCN1C)c1ccccc1S2` (stereo not given), the max response is -7.5%.
On to `CNCCC(Oc1ccc(C(F)(F)F)cc1)c1ccccc1` (stereo not given), for which the max response is 2.04%.
With `[Cl][In]([Cl])[Cl]`, the max response is 0.288% and -3.71%.
The same measure, in the same setting: as for `O=C1Nc2ccc(Cl)cc2[C@@](C#CC2CC2)(C(F)(F)F)O1`, the figure is 17.8% and -24.9%.

In another assay the test system is NIH3T3. Described as above. As to conditions: Five cell lines viability, CellTiter-Glo ATP luminescence, 48-72 h; max response: hits give low values. Put shortly:
as §1
`CC(=O)Oc1ccc(C2(c3ccc(OC(C)=O)cc3)C(=O)Nc3ccccc32)cc1`: the max response was -14.8%.
`NC1[C@H]2CN(c3nc4c(cc3F)c(=O)c(C(=O)O)cn4-c3ccc(F)cc3F)C[C@@H]12` (stereo not given in full): the Potency was 16.8 µM (active).
Still for that read-out and setting: the result for `CC(=O)O[C@@]12CO[C@@H]1C[C@H](O)[C@@]1(C)C(=O)[C@H](O)C3=C(C)[C@@H](OC(=O)[C@H](O)[C@@H](NC(=O)OC(C)(C)C)c4ccccc4)C[C@@](O)([C@@H](OC(=O)c4ccccc4)[C@H]21)C3(C)C` reads 0.0084 µM (active).
For the molecule `CC(=O)c1ccc2c(c1)N(CCCN(C)C)c1ccccc1S2`, the max response is 1.48%.
As for `NC(=O)NNc1ccccc1`, the max response is -2.02%.
For `C=Cc1c(C)c2cc3[nH]c(cc4nc(cc5nc(cc1[nH]2)C(C)=C5CCC(=O)O)C(CCC(=O)O)=C4C)c(C)c3C=C`, the max response is -14.7%.
Take `CCN(CC)CCNC(=O)c1c(C)[nH]c(/C=C2\C(=O)Nc3ccc(F)cc32)c1C`: the max response is -10.6%.
Regarding `CCN(CC)CCSC(=O)C(c1ccccc1)c1ccccc1`, the max response was -1.72%.
The same measure, in the same setting: as for `OCc1cc(C(O)CNCCCCCCOCCCCc2ccccc2)ccc1O` (stereo not given), the figure is -10.4%; as for `CC(C)c1c(C(=O)Nc2ccccc2)c(-c2ccccc2)c(-c2ccc(F)cc2)n1CC[C@@H](O)C[C@@H](O)CC(=O)O`, -9.75% and 4.05%.
`CN1CCN(C2Cc3ccccc3Sc3ccc(Cl)cc32)CC1` (stereo not given): the max response is -9.64%.
Regarding `CN(C)CCC=C1c2ccccc2CCc2ccccc21`, the max response is -1.26%.
The same measure, in the same setting: the result for `CC(CN(C)C)CN1c2ccccc2CCc2ccccc21` (stereo not given) reads 4.54%; that for `CC1(C)Oc2ccc(C#N)cc2[C@@H](N2CCCC2=O)[C@@H]1O`, -6.15%; that for `CN1CCCCC1CCN1c2ccccc2Sc2ccc(S(C)=O)cc21` (stereo not given), -18.7%.
Turning to `CC1=C(/C=C/C(C)=C/C=C/C(C)=C/C(=O)O)C(C)(C)CCC1`, the max response is -0.598%.
Consider `CNCC(O)c1ccc(O)c(O)c1` (stereo not given), for which the max response was -1.98%.
`NC(=O)N/N=C/c1ccc([N+](=O)[O-])o1`: the max response is 3.44%.
Consider `[Cl][In]([Cl])[Cl]`, for which the max response is -11.3%.
On to `O=C1Nc2ccc(Cl)cc2[C@@](C#CC2CC2)(C(F)(F)F)O1`, for which the max response is 3.57%.
